From article PMC8384837, “Expanding the binding specificity for RNA recognition by a PUF domain” come the findings set out here.

In this assay the target is PUM1 PUF domain R5-RAR (Homo sapiens, UniProt Q14671 828-1176, C1007R;R1008A;Q1011R). In words: yeast three-hybrid, YBZ-1, SC-Leu-His + 0.5 mM 3-AT, 4 days. The note with it: tags: N-Gal4 AD-HA kept; label: inside an RPR1-promoter hybrid RNA with tandem MS2 sites; ssRNA. The essentials: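 The interaction score is the logarithmic change in variant frequency from input to selection. It uses log2, with a pseudocount of 1 for absent variants, and frequencies came from PCR-amplified, Illumina-sequenced repeat regions. The libraries were Pumilio-1 PUF domains randomized at the three base-contacting residues per repeat, co-expressed with matching RNA elements in strain YBZ-1 (LexA–MS2 coat fusion, HIS3 reporter). Plating lasted four days on SC-Leu (input) or SC-Leu-His + 0.5 mM 3-AT (selection).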
Take “GGCUAGAACUAGUGGAUCCCCCGGCGCCCGGCGGCUCGAGCCCGGGUAAGUGUCAAUAGUCUGCAUGCCGCCGGGCGCCAUGCCUGCAGGUCGACUCUAGAAAACAUG”: the binding signal was 3.66 log2 enrichment (interaction score).
For the sequence “GGCUAGAACUAGUGGAUCCCCCGGCGCCCGGCGGCUCGAGCCCGGGUAAGUGUUAAUAGUCUGCAUGCCGCCGGGCGCCAUGCCUGCAGGUCGACUCUAGAAAACAUG”, the binding signal is 2.31 log2 enrichment (interaction score).
With “GGCUAGAACUAGUGGAUCCCCCGGCGCCCGGCGGCUCGAGCCCGGGUAAGUGUAAAUAGUCUGCAUGCCGCCGGGCGCCAUGCCUGCAGGUCGACUCUAGAAAACAUG”, the binding signal is 0.57 log2 enrichment (interaction score).
